In PubChem BioAssay (NCATS) one finds Potency data, which are given here for 14 molecules.

Inconclusive results are not listed. A number with no mark means an inactive call. The source made the active and inactive calls. The call rests on the fitted dose curve.
Potency means the concentration at half of the fitted maximal effect.

The assay in a line: Cell Viability - MRC5 (AID 434).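 Further: cells exposed to compound for 40 hours at 37 °C; potency reflects cytotoxicity seen as loss of intracellular ATP.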 The conditions noted are these: MRC5 lung fibroblast viability, qHTS. Summed up:
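MRC5 normal human lung fibroblasts (1500/well) were treated with compounds for 40 hr at 37 °C in complete medium, and viable cells were measured as intracellular ATP by CellTiter-Glo luminescence. AC50 came from Hill fits, normalized to DMSO and 100 uM tamoxifen.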
In general terms: In qHTS, concentration-response curves come from the screen itself.
As to `c1cc(OCC2CO2)cc(OCC2CO2)c1` (centres undefined), the Potency is 34.7 µM (active). The figure for `Cc1cc(Nc2ccc(O)cc2)ccc1N` is over 92 µM. On to `CN(C)c1ccc(C2(c3ccc(N(C)C)cc3)OC(=O)c3cc(N(C)C)ccc32)cc1`, for which the Potency was over 92 µM.

For the molecule `CO[C@H]1/C=C/O[C@@]2(C)Oc3c(C)c(O)c4c(O)c(c5c(c4c3C2=O)NC2(CCN(CC(C)C)CC2)N=5)=NC(=O)/C(C)=C\C=C\[C@H](C)[C@H](O)[C@@H](C)[C@@H](O)[C@@H](C)[C@H](OC(C)=O)[C@@H]1C`, the Potency is over 92 µM. Consider `O=C(OCC(COC(=O)c1ccccc1)(COC(=O)c1ccccc1)COC(=O)c1ccccc1)c1ccccc1`, for which the Potency is over 92 µM. On to `ClC1=C(Cl)C(Cl)(Cl)C(Cl)=C1Cl`, for which the Potency is over 92 µM.

As for `CC/C(=C(\c1ccccc1)c1ccc(OCCN(C)C)cc1)c1ccc(O)cc1`, the Potency is 43.3 µM (active). Take `Nc1ccc2cc3ccccc3cc2c1`: the Potency was over 92 µM. The figure for `c1ccc2c(c1)-c1cccc3c1c-2cc1ccccc13` is over 92 µM; for `O=C=Nc1ccc(Cc2ccc(N=C=O)cc2)cc1` it is over 92 µM; for `O=[N+]([O-])c1cc([N+](=O)[O-])c2ccc(S(=O)(=O)O)cc2c1O` it is over 92 µM. On to `Cc1cc(O)c(C(C)(C)C)cc1Sc1cc(C(C)(C)C)c(O)cc1C`, for which the Potency was 40.2 µM (active). The figure for `CCC(C)Nc1ccc(NC(C)CC)cc1` (centres undefined) is 20.7 µM (active); for `O=C1OC2(c3cc(Br)c(O)c(Br)c3Oc3c2cc(Br)c(O)c3Br)c2c(Cl)c(Cl)c(Cl)c(Cl)c21` it is over 92 µM.
